# Compound activity as filed in PubChem.
# Lassa entry inh: blocks Lassa virus binding to or entry into cells; Potency, µM (top dose mostly 37.9 µM), inactives show top-dose activity change, negative = inhibition, usual class: inhibitors; actives 1.2% (n = 300,000); Lassa virus pseudotype entry inhibition, cell reporter; calls by dose curve; tested in HEK293 cells; further: potency means the concentration at half of the fitted maximal effect; nearly all actives have a fitted effect of over 50% in size
# Marburg entry inh: Marburg virus entry inhibition; Marburg virus pseudotyped entry inhibition, cell reporter; actives 1.8% (n = 300,000); Potency, µM (series often up to 37.8 µM), for the others: at the highest dose activity change, negative = inhibition, most hits filed as inhibitors; calls by dose curve; tested in HEK293 cells; further: potency means the concentration at half of the fitted maximal effect
# HCV inh: blocks hepatitis C virus; AID 651820; Huh7.5.1 HCVcc-Cre infection, luciferase reporter, 44 h; Potency, µM (series often up to 41.8 µM), without a hit: at the highest dose activity change, negative = inhibition, usual class: inhibitors; actives 3.4% (n = 340,000); active means well fitted inhibition curve with a large enough effect; inconclusive means small, poorly fitted or top-dose-only effect, or another doubt; inactive means no such curve, though single readings can be large or run the other way; further: potency means the concentration at half of the fitted maximal effect
#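 Luciferase read-out (15 sec integration) after a 15 min room-temperature substrate step quantifies HCVcc-Cre infection. Cells, 1,000 per well, had compound added 4 h post-plating, then virus at ~0.5 moi, and were cultured 44 h.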
# FMDV inh: antivirals against foot and mouth disease virus; Potency, µM (highest dose often 57.9 µM), for inactives: top-dose activity change, negative = inhibition, hits mostly inhibitors; actives 1.2% (n = 410,000); FMDV antiviral cell-based qHTS; AID 1159524; calls by dose curve; tested in HEK293T cells; further: read-out not given here; potency means the concentration at half of the fitted maximal effect; nearly all actives have a fitted effect of over 45% in size
# HCMV antiviral: blocks human cytomegalovirus replication | HFF cells, HCMV-luciferase reporter, 72 h; active compounds read low | activity change, negative = inhibition, % at 57.5 µM | actives 4.5% (n = 410,000); in the data active means activity change below about -60%; inconclusive means no clear call, values can overlap the other calls; inactive means above about -39%
#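 Two compound doses tested in HFFs infected with HCMV-luciferase, MOI 1 PFU/cell, 72 h at 37C. Lysate luminescence read with OneGlo; data normalized against buffer-only and 10uM Salinomycin inhibitor controls.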
# Starred values were filed as active, the others as inactive; ? = inconclusive; nt = not tested or not shown; + = active, no number; [ ] = dose if it differs, or a comment. This is a sample that favours compounds with a hit; in the whole collection about 7.9% have one here. On the % scale 0 is the no-effect control and ±100 the full control effect.
SMILES,Lassa entry inh,Marburg entry inh,HCV inh,FMDV inh,HCMV antiviral
CCOc1ccc(S(=O)(=O)N(C)c2ccc(OCC(=O)NCc3ccc(C(=O)OC)cc3)cc2)cc1,3.2µM*,2%[46.1 µM],-29%,0%,-15
Cc1ccc(C(=O)/C=C/Nc2ccccn2)cc1,0.63µM*,?,?,2.5µM*,?
COCCNC(=O)C1(C)CCN(C(=O)c2ccc(OC)c(F)c2)C1 (stereo not drawn),nt,nt,nt,-18%,11
N/C(=N\OC(=O)c1ccccc1)c1ccccn1,?,?,14%,10µM*,0
CCCCOCCCNC(=O)C[C@@H]1C[C@@]2(C(=O)OCC)CCCC=C2N(Cc2ccc3c(c2)OCO3)C1=O,nt,nt,nt,-7%,30
Cc1ccc(NC(=O)C2CCCN(S(=O)(=O)c3cccs3)C2)c(C)c1 (stereo not drawn),?,nt,nt,-6%,-19
CCOC(=S)SCC(=O)Nc1nc(-c2ccc(Br)cc2)cs1,8.9µM*,?,?,?,-100*
Cn1ncc2c(O/N=C(\N)c3ccc(C(C)(C)C)cc3)ncnc21,?,?,5.6µM*,14µM*,nt
CCc1cccc(CC)c1N1C(=O)COCC1=O,nt,nt,nt,0%,-62*
COc1cccc(CNc2nc3cc(-c4ccc(OC)c(OC)c4)sc3c(=O)n2C)c1,nt,nt,nt,?,21
COC(=O)c1ccc(-c2nc(O)c(C)s2)cc1,23%[46.1 µM],2%[46.1 µM],15%,8%,-65*
CCNC(=O)C1(C)CCCN(Cc2ccc(-c3ccccn3)cc2)C1 (stereo not drawn),nt,nt,nt,-16%,-100*
CCOCCCNC(=O)CCc1ccc(-n2cnc3cccnc32)cc1,19%[46.1 µM],-2%[46.1 µM],6%,4%,-67*
CCC(Sc1ccc2nnc(-c3ccc(F)cc3)n2n1)C(=O)OC (stereo not drawn),2%,11%,-3%,0%,-93*
Cc1ccc(NC(=O)COc2ccccc2)c(NC(=O)c2ccccc2C)c1,21%,4%,-1%,-14%,-64*
CCN(CC(=O)NCc1ccc(Cl)cc1)C(=O)c1ccc2cc(OC)ccc2c1,?,?,?,11%,-13
O=C(Cn1ncc2c([nH]c3ccccc32)c1=O)NCc1cccc(Cl)c1,7%[46.1 µM],nt,nt,7%,4
CN(C)CCCN(C(=O)c1ccc(S(=O)(=O)N(C)C)cc1)c1nc2ccc(F)cc2s1,nt,nt,-11%,11%,-19
CCCn1c(C)nc2c(c1=O)c1nc3ccccc3nc1n2CCC1=CCCCC1,?,23µM*,-30%,?,4
CCCCN(CC)CCOc1cccc2ccccc12,nt,nt,nt,40µM*,nt
O=c1c(-c2ccccc2)c(O)nc(SCCN2CCOCC2)n1-c1ccccc1,-3%,-2%,8%,0%,10
N#C/C(=C\c1ccc(OCc2cccc(C(=O)O)c2)cc1)C(=O)NCc1ccco1,nt,nt,2%,-9%,47
COc1cc(N/C(N)=N/c2nc(C)cc(C)n2)c(OC)cc1Cl,-23%,9.2µM*,?,?,-19
CC(=O)O[C@@H]1[C@H]2[C@@H](C[C@@H](C)[C@@H]3C=CC(=O)[C@@]13C)OC(=O)[C@@H]2C,nt,nt,22%,0%,-2
COC(=O)c1[nH]c2cc(OC)ccc2c1NC(=O)CCN1CCSCC1,-22%,-1%[46.1 µM],-1%,5%,17
SMILES,Lassa entry inh,Marburg entry inh,HCV inh,FMDV inh,HCMV antiviral
COc1ccc(C(=O)OC(C)C(=O)NCC2CCCCC2)cc1S(=O)(=O)N1CCOCC1 (stereo not drawn),nt,nt,1%,-14%,0
CCCN1CCN(CCCNC(=O)c2ccccc2NC(=O)C2=C(C)OCCS2)CC1,nt,nt,-26%,14%,-35
Cc1nnc(SCC(=O)NCc2cccc(F)c2)c2nn(-c3ccccc3)c(C)c12,?,nt,nt,?,-61*
CCN(CC)Cc1cc(Nc2c3ccccc3nc3c4ccccc4n(C)c23)cc(CN(CC)CC)c1O,11µM*,?,?,-18%,-25
O=C(NCCSc1c[nH]c2ccccc12)c1ccc2c(c1)OCO2,nt,nt,-21%,-10%,67
CCOC(=O)c1cnc2c(C)cccc2c1NCc1ccco1,12%,-13%,11µM*,nt,-39
Cc1ccc([N+](=O)[O-])cc1N=Nc1c(C)[nH]n(C(N)=S)c1=O,nt,nt,11%,8%,15
